The panel holds about 83,000 compounds, 20% with a hit somewhere; the sample as a whole holds those more often.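 Percent growth is the endpoint: 0 to 100 indicates growth inhibition (40 means 60% inhibition), 0 means no net growth, and negative values indicate cell death.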 Calls of active or inactive are those of the source. The calls were made as follows: active = growth percent below 10; inactive = the rest.
Legend:
Assay in all cases: NCI-60 one-dose screen, 48 h (100 = growth as untreated, 0 = no growth, -100 = all killed)
Conditions in all cases: 10 µM
[1] = system: HCT-15 colon
[2] = system: HT29 colon
[3] = system: SNB-75 CNS
[4] = system: SNB-19 CNS
[5] = system: U251 CNS
[6] = system: PC-3 prostate
[7] = system: SK-MEL-5 melanoma
[8] = system: UACC-62 melanoma
[9] = system: LOX IMVI melanoma
[10] = system: SK-MEL-28 melanoma

Measured: growth

COc1cc(C2c3cc4c(cc3C(O)C(CO)C2CO)OCO4)cc(OC)c1OC (stereo not given)
active: [2] 5.41% | [3] -4.31%
inactive: [1] 61.2% | [4] 35.8% | [5] 22.3% | [6] 25.3% | [7] 11.1% | [8] 40.8% | [9] 43.8% | [10] 44.1%

Cc1cc2cc3c(=O)[nH]c(=O)cc-3n(CC(O)C(O)C(O)CO)c2cc1C (stereo not given)
inactive: [1] 105% | [2] 110% | [3] 103% | [4] 114% | [5] 104% | [6] 99.9% | [7] 110% | [8] 112% | [9] 99.8% | [10] 114%

CC[C@@]1(C(N)=O)CC2C=CC1C2 (stereo not given in full)
inactive: [1] 116% | [2] 106% | [3] 92.4% | [4] 107% | [5] 113% | [6] 93.1% | [7] 106% | [8] 107% | [9] 105% | [10] 112%

CCc1c(C(=O)NCc2c(O)ccc3cccc(O)c23)[nH]c(C)c1C(C)=O
active: [7] 1.58%
inactive: [1] 14% | [2] 58.2% | [3] 56.6% | [4] 53% | [5] 33.4% | [6] 27.4% | [8] 15.4% | [9] 16.2% | [10] 37.5%

CCc1ccc(-c2nnc(COc3ccc(-c4nc5ccc(C)cc5[nH]4)cc3OC)o2)cc1
inactive: [1] 21.9% | [2] 48.9% | [4] 77.5% | [5] 25.5% | [6] 36.6% | [7] 15.3% | [8] 79.6% | [9] 48.2% | [10] 77.4%
active: [3] -50%

COc1cc(-c2c(C#N)c(N)n3c(nc4ccccc43)c2C#N)cc(Br)c1OC
active: [3] -8.28%
inactive: [1] 63.9% | [2] 32.1% | [4] 57.4% | [5] 25.3% | [6] 37.2% | [7] 35.8% | [8] 55.2% | [9] 52.9% | [10] 57.5%

CCN(CC)CCn1c(=N)n(CC(O)c2ccc(Cl)c(Cl)c2)c2ccccc21 (stereo not given)
inactive: [1] 51.2% | [2] 20.1% | [3] 71.8% | [4] 102% | [5] 69.7% | [6] 80.8% | [7] 55.6% | [9] 76.1% | [10] 10.4%
active: [8] -30.5%

C[C@]12CC[C@H]3[C@@H](CC=C4C[C@@H](O)CC[C@@]43C)[C@@H]1CC[C@@H]2C(=O)C/C=N/O
inactive: [1] 86.4% | [2] 81.1% | [3] 85.4% | [4] 95.1% | [5] 83.8% | [6] 71.9% | [7] 92.8% | [8] 88.6% | [9] 82% | [10] 106%

Oc1cc(O)c(Br)cc1Br
inactive: [1] 101% | [2] 98.1% | [3] 95.7% | [4] 102% | [5] 99.7% | [6] 87.9% | [7] 97.7% | [8] 101% | [9] 94% | [10] 111%

COc1ccc(-c2nnc(N3CCN(C(=O)CN4CCN(c5ccc(Cl)cc5)CC4)CC3)nc2-c2ccc(OC)cc2)cc1
inactive: [1] 76.8% | [2] 37.3% | [3] 81.4% | [4] 94.7% | [5] 80.3% | [6] 25.6% | [7] 51% | [8] 58.8% | [9] 75.9% | [10] 86.7%

COc1cc(-c2nc3cc(Cl)c(Cl)cc3[nH]2)ccc1OCC(=O)NN
inactive: [1] 65.2% | [2] 98% | [3] 106% | [4] 93% | [5] 91.2% | [6] 73.8% | [7] 91% | [8] 27.5% | [9] 28.5% | [10] 96.4%

C/C(=N/NC(=O)c1sc(=S)n(C)c1N)c1cc2cc(Cl)ccc2o1
inactive: [1] 92.6% | [2] 92.9% | [3] 144% | [4] 98.8% | [5] 97.5% | [6] 101% | [7] 11.3% | [8] 76.2% | [9] 72.9% | [10] 128%

O=C(O)CN1C(=O)C=CC1=O
inactive: [1] 100% | [2] 104% | [3] 103% | [4] 106% | [5] 102% | [6] 99.8% | [7] 101% | [8] 103% | [9] 102% | [10] 123%

COc1ccc(-c2nsc3c2NC(=O)CC3c2cccc(Cl)c2)cc1 (stereo not given)
active: [2] 2.95% | [3] -0.284%
inactive: [1] 27.7% | [4] 54.3% | [5] 35% | [6] 15.7% | [7] 23% | [8] 41.6% | [9] 43.7% | [10] 49.8%

COc1ccc(-c2oncc2-c2cc(OC)c3c(c2)OCO3)cc1
active: [2] 6.55% | [3] -9.45%
inactive: [1] 15.9% | [4] 46.2% | [5] 28% | [6] 40.4% | [7] 17.9% | [8] 50.7% | [9] 34.2% | [10] 37%

COc1ccc2nc(C)cc(Nc3ccc(Cl)cc3)c2c1
inactive: [1] 99.1% | [2] 116% | [3] 102% | [4] 104% | [5] 97.1% | [6] 100% | [7] 93.7% | [8] 99% | [9] 105% | [10] 105%

O=C1/C(=C/c2ccc(O)cc2)CSc2ccc(Cl)cc21
inactive: [1] 53.9% | [2] 69.3% | [3] 93.8% | [4] 88.4% | [5] 74.8% | [6] 58.9% | [7] 80.9% | [8] 71.8% | [9] 49.3% | [10] 107%

Cc1c(C(=O)N[C@H](CO)Cc2ccccc2)[nH]c2ccc(Cl)cc2c1=O
inactive: [1] 100% | [2] 90.1% | [3] 99.9% | [4] 106% | [5] 92.7% | [6] 97.6% | [7] 99% | [8] 92.9% | [9] 97.9% | [10] 114%

CCCCN(CCCC)c1ccc(C(=NC(C)CCCN(CC)CC)c2ccc(N(C)C)cc2)cc1 (stereo not given)
active: [1] -79.8% | [2] -71.9% | [3] -34% | [4] -23% | [5] -79.9% | [6] -42.4% | [7] -99.6% | [8] -73.5% | [9] -96.7% | [10] -72.1%

C[C@]12CC[C@H]3[C@@H](CCC4=CC(=O)CC[C@@]43C)[C@@H]1CC[C@@H]2c1csc(N)n1
inactive: [1] 46.5% | [2] 56.6% | [3] 92.5% | [4] 71.5% | [5] 56.9% | [6] 19.3% | [8] 41.8% | [9] 59.3% | [10] 82.8%
active: [7] 9.04%

O=S(=O)(NC1c2ccccc2Oc2ccccc21)c1ccccc1
inactive: [1] 91.8% | [2] 92.2% | [3] 88.4% | [4] 105% | [5] 91.9% | [6] 88.2% | [7] 102% | [8] 97.8% | [9] 87.5% | [10] 101%

CCCCCCN=C(N)CCCCCCCCCCC(N)=NCCCCCC
inactive: [1] 31.8% | [2] 14% | [3] 23.8% | [4] 18.4% | [5] 14.8% | [6] 23.8% | [7] 20% | [8] 40.9% | [9] 37.2% | [10] 55.8%

FC(F)(F)c1ccc(-c2ncc(-c3ccc(C(F)(F)F)cc3)c(NCc3cc(C(F)(F)F)cc(C(F)(F)F)c3)n2)cc1
inactive: [1] 44.9% | [2] 76.1% | [3] 72.4% | [4] 29.1% | [5] 27.1% | [6] 31.4% | [7] 96.9% | [8] 51.6% | [9] 21.5% | [10] 89.5%

CCOC(=O)C(CCC1=NC(C)(C)CC(C)O1)C(=O)OCC (stereo not given)
inactive: [1] 46% | [2] 32% | [3] 104% | [4] 106% | [5] 82.3% | [6] 76.3% | [7] 108% | [8] 93.3% | [9] 90.1% | [10] 107%

CCOC(=O)Nc1ccc2c(c1)C(=O)N(CC)c1ccccc1O2
active: [2] -3.19% | [7] -28%
inactive: [1] 14.4% | [3] 27.3% | [4] 31.7% | [5] 18.7% | [6] 33.8% | [8] 21.5% | [9] 15.1% | [10] 63.4%

Cc1nc2cc(-n3c(-c4ccc(F)cc4)nc4ccccc4c3=O)ccc2n1Cc1ccccc1
inactive: [4] 37.9%
active: [1] 3.41% | [2] -23.8% | [3] 6.2% | [5] 9.65% | [6] 9.75% | [7] -77% | [8] 0.751% | [9] 6.97% | [10] -60.3%

O=[N+]([O-])C1CC2C=CC1C2 (stereo not given)
inactive: [1] 100% | [2] 99% | [3] 93.1% | [4] 109% | [5] 101% | [6] 96.9% | [7] 106% | [8] 103% | [9] 95.6% | [10] 110%

CC1(CO)CCCC12OCCO2 (stereo not given)
inactive: [1] 101% | [2] 98.6% | [3] 97.2% | [4] 105% | [5] 102% | [6] 103% | [7] 100% | [8] 100% | [9] 104% | [10] 108%

Source: PubChem BioAssay (NCI)
